Laboratory results as given in PubChem BioAssay.
Values joined by “and” are separate entries in the source; they are usually repeats but may differ in a detail not shown here. Equal values may be shown once. A structure can be active in one record and inactive in another. Active and inactive are the calls of the source. No stated cut-off is given here; in the data, active means fold change permeability below about 0.7 or above about 1.3; inactive means in between.

Assay: compounds altering in vitro BBB leakiness – cell-based, FITC-avidin fluorescence, HTS, primary screen (AID 1963498); further: test concentration not given here
Settings: brain endothelial barrier, actives lie on both sides

Row | SMILES | fold change permeability
1 | NCC1(CC(=O)O)CCCCC1 | 0.9 (inactive)
2 | Cc1c2ccncc2c(C)c2c1[nH]c1ccccc12 | 1.2 (inactive)
3 | CCN(CC)c1ncnc2c1ncn2[C@@H]1O[C@H](COP(=O)(O)OP(=O)(O)C(Br)(Br)P(=O)(O)O)[C@@H](O)[C@H]1O | 1.1 (inactive)
4 | c1ccc2c(c1)[I+]c1ccccc1-2 | 1.7 (active)
5 | NCC(CP(=O)(O)O)c1ccc(Cl)cc1 (stereo unspecified) | 1 (inactive)
6 | O=[N+]([O-])c1ccc2nc(N3CCNCC3)ccc2c1 | 1 (inactive)
7 | O=C1CCCN1CC#CCN1CCCC1 | 0.8 (inactive)
8 | CCCN1CCC[C@@H]2Cc3nc(N)ncc3C[C@H]21 | 1.1 (inactive)
9 | C[C@@H](N)Cc1cnc[nH]1 | 0.9 (inactive)
10 | C[N+](C)(C)CC(=O)O | 1 (inactive)
11 | CN1C(=O)CCS(=O)(=O)C1c1ccc(Cl)cc1 (stereo unspecified) | 1.3 (active)
12 | c1ccc(C2CC2)c(OCC2=NCCN2)c1 | 1 (inactive)
13 | CC[C@@H]1C(=O)OC[C@@H]1Cc1cncn1C | 1.3 (active) and 1.2 (inactive)
14 | COc1ccc2[nH]c3c(c2c1)CCNC3 | 1 (inactive)
15 | CCCCCN(C)CCC(O)(P(=O)(O)O)P(=O)(O)O | 1.8 (active)
16 | C[N+]1(C)[C@@H]2CC[C@H]1CC(OC(=O)C(CO)c1ccccc1)C2 (stereo partly specified) | 1 (inactive)
17 | CO[C@H]1CC[C@@H](O[C@H]2C[C@H]([C@]3(C)CC[C@]4(C[C@H](O)[C@@H](C)[C@@H]([C@@H](C)/C=C(\C)C(=O)[C@H](C)C[C@H](C)C(=O)O)O4)O3)O[C@]3(O[C@@H]([C@H]4O[C@@](O)(CO)[C@H](C)C[C@@H]4C)C[C@@H]3C)[C@@H]2C)O[C@@H]1C | 1.3 (active)
18 | C[N+](C)(C)CC#CCOC(=O)Nc1cccc(Cl)c1 | 0.9 (inactive)

Row | SMILES | fold change permeability
19 | NC(=O)CI | 1.2 (inactive)
20 | CC1=NN=C(c2ccc(N)cc2)c2cc3c(cc2C1)OCO3 | 1.1 (inactive)
21 | CCCCc1ccc(C(=O)O)nc1 | 0.8 (inactive)
22 | Cc1cc([C@@H]2CCCN2C)on1 | 1.1 (inactive)
23 | COc1ccc(OC)c(C(O)C(C)N)c1 (stereo unspecified) | 0.8 (inactive)
24 | CN[C@@H]1Cc2cccc3[nH]c(=O)n(c23)C1 | 0.8 (inactive)
25 | CCCN(CCC)CCc1ccc(O)c(O)c1 | 0.8 (inactive)
26 | O=c1[nH]oc2c1CCNC2 | 1.4 (active)
27 | C=C(C)[C@H]1Cc2c(ccc3c2O[C@@H]2COc4cc(OC)c(OC)cc4[C@@H]2C3=O)O1 | 1.7 (active)
28 | CCCN1CCC[C@@H]2Cc3[nH]ncc3C[C@H]21 | 0.9 (inactive)
29 | C[N+]1(C)C2CCC1CC(OC(=O)C(CO)c1ccccc1)C2 (stereo unspecified) | 1.1 (inactive)
30 | CC(N)[C@H](O)c1ccc(O)c(O)c1 (stereo partly specified) | 1 (inactive)
31 | NC(N)=NOCC[C@H](N)C(=O)O | 1 (inactive) and 0.8 (inactive)
32 | CNCCc1c[nH]c2ccc(O)cc12 | 0.8 (inactive)
33 | Clc1cnc(Oc2ccc(Oc3ncc(Cl)cc3Cl)cc2)c(Cl)c1 | 1.4 (active)
34 | CN1CCC(c2c[nH]c3ccc(O)cc23)CC1 | 1 (inactive)
35 | COc1ccccc1N1CCNCC1 | 0.9 (inactive)
36 | COc1ccc(Cc2nccc3cc(OC)c(OC)cc23)cc1OC | 1.2 (inactive)
